Rows were chosen to be rich in hits. Some 2.4% of all compounds tested hit in one or more screens of this group.
C diff HTS: inhibitors of Clostridium difficile growth; Clostridium difficile clinical isolate growth, OD600, 24 h; active compounds read low; growth activity, negative = inhibition, % at 16 µg/mL (by protocol); 0.25% of 86,000 active; AID 1259249;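 active = mean growth activity at or below -80% and every replicate also at or below -80%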
Pf Dd2 inh: blocks growth of Plasmodium falciparum Dd2 parasites. P. falciparum Dd2 growth, SYBR Green, 72 h; active compounds read low. activity change, % at 10 µM. 2.3% of 94,000 active; in the data active = activity change below about -80%
Hits are given with their value; i = inactive; nt = no result shown.

SMILES | C diff HTS | Pf Dd2 inh
OC[C@@H]1[C@@H](c2ccc(-c3ccccc3)cc2)[C@H]2CN(CCC(F)(F)F)CCCCN12 | i | i
CCCN(C)C[C@@H]1Oc2cc(C#Cc3cccnc3)ccc2S(=O)(=O)N([C@@H](C)CO)C[C@@H]1C | i | -86
Cc1ccc(-c2cnc3c(c2)C(=O)N([C@@H](C)CO)C[C@@H](C)[C@H](CN(C)Cc2ccccc2C(=O)O)O3)cc1 | i | i
C[C@H](CO)N1C[C@H](C)[C@H](CN(C)C(=O)Nc2cccc3ccccc23)OCCCC[C@H](C)Oc2ccc(NC(=O)Nc3ccccc3)cc2C1=O | i | i
COCC#Cc1ccc2c(c1)O[C@H](CN(C)Cc1ccccc1)[C@@H](C)CN([C@H](C)CO)S2(=O)=O | i | i
C[C@@H]1CCCCO[C@@H](CN(C)S(=O)(=O)c2ccc(Cl)cc2)[C@@H](C)CN([C@@H](C)CO)C(=O)c2cc(NC(=O)Nc3ccc4c(c3)OCO4)ccc2O1 | i | -88
CCS(=O)(=O)N1CCC2(CC1)CN(S(=O)(=O)c1ccc(C)cc1)[C@@H](CO)c1[nH]c3cc(OC)ccc3c12 | i | -90
C[C@@H]1CCCCO[C@@H](CN(C)C(=O)Nc2ccc(C(F)(F)F)cc2)[C@@H](C)CN([C@H](C)CO)C(=O)c2cc(NC(=O)Nc3ccc(F)cc3)ccc2O1 | i | i
COCC#Cc1ccc2c(c1)O[C@@H](CN(C)S(=O)(=O)c1cccc(F)c1)[C@H](C)CN([C@@H](C)CO)S2(=O)=O | i | i
O=C(C[C@@H]1CC[C@H]2[C@@H](COC[C@@H](O)CN2Cc2ccc3c(c2)OCO3)O1)Nc1ccccc1 | i | i
COc1ccc2c3c([nH]c2c1)[C@@H](CO)N(C(=O)CN(C)C)CC31CN(CC2CCCC2)C1 | i | -86
C[C@@H]1CCCCO[C@H](CN(C)C(=O)Nc2ccc(C(F)(F)F)cc2)[C@H](C)CN([C@H](C)CO)C(=O)c2cc(NS(=O)(=O)c3cccs3)ccc2O1 | i | -84
C[C@H]1CN([C@@H](C)CO)C(=O)c2cc(-c3ccccc3F)cnc2O[C@H]1CN(C)C(=O)C1CCC1 | i | i
C[C@H](CO)N1C[C@H](C)[C@H](CN(C)Cc2ccc(C(=O)Nc3ccccc3N)cc2)Oc2ccc(NS(=O)(=O)c3ccc(Cl)cc3)cc2CC1=O | i | -83
O=S(=O)(N[C@H]1CC[C@H](CCNS(=O)(=O)c2ccccc2Cl)O[C@@H]1CO)c1ccccc1 | i | i
CCCN1C[C@@H](C)[C@@H](OC)CN(C)C(=O)c2ccc(NC(=O)Nc3ccccc3F)cc2OC[C@@H]1C | nt | i
CCCC#Cc1ccc2c(c1)O[C@@H](CN(C)C(=O)Nc1ccccc1F)[C@H](C)CN([C@@H](C)CO)S2(=O)=O | i | i
CC(C)NC(=O)Nc1ccc2c(c1)C(=O)N([C@H](C)CO)C[C@H](C)[C@H](CN(C)S(=O)(=O)c1ccc(Cl)cc1)OCCCC[C@@H](C)O2 | i | i
COc1ccc2c3c([nH]c2c1)[C@H](CO)N(S(=O)(=O)c1cn(C)cn1)CC31CCN(CC2CCCCC2)CC1 | i | -85
COc1cccc(C#Cc2cnc3c(c2)C(=O)N([C@@H](C)CO)C[C@H](C)[C@H](CN(C)C(=O)C2CCCCC2)O3)c1 | i | -83
CCCC(=O)N1CCC2(CC1)CN(Cc1ccc(Cl)cc1)[C@@H](CO)c1[nH]c3cc(OC)ccc3c12 | i | -84.4
C[C@H]1C=C(C(=O)N2CCN(Cc3ccc4c(c3)OCO4)CC2)O[C@@H](OCCCCO)C1 | i | nt
C[C@@H]1CCCCO[C@@H](CN(C)Cc2ccc3c(c2)OCO3)[C@@H](C)CN([C@@H](C)CO)C(=O)c2cc(NC(=O)Nc3cccc4ccccc34)ccc2O1 | nt | i
COc1ccc(NC(=O)Nc2ccc3c(c2)C(=O)N([C@H](C)CO)C[C@H](C)[C@@H](CN(C)CC2CC2)OCCCC[C@@H](C)O3)cc1 | i | i
C[C@@H]1CN([C@H](C)CO)S(=O)(=O)c2ccc(/C=C/c3ccccc3)cc2O[C@@H]1CN(C)Cc1cccnc1 | i | i
SMILES | C diff HTS | Pf Dd2 inh
Cc1ccc(S(=O)(=O)Nc2ccc3c(c2)C(=O)N([C@@H](C)CO)C[C@@H](C)[C@H](CN(C)C)OCCCC[C@H](C)O3)cc1 | i | i
C[C@H](CO)N1C[C@H](C)[C@H](CN(C)Cc2ccc(C(=O)Nc3ccccc3N)cc2)Oc2c(NC(=O)Nc3ccc(C(F)(F)F)cc3)cccc2C1=O | i | i
CN1c2ccc(C#Cc3cccnc3)cc2[C@H]2[C@H](CCN2S(=O)(=O)c2cccc(F)c2)[C@H]1CO | i | i
C[C@@H]1CN([C@H](C)CO)S(=O)(=O)c2ccc(C#Cc3ccc(F)cc3)cc2O[C@@H]1CN(C)C(=O)c1ccccn1 | i | i
Cc1ccc(S(=O)(=O)NC[C@H]2CC[C@@H]3[C@@H](CN3C(=O)CN(C)C)O2)cc1 | i | i
COc1ccc(C#Cc2ccc3c(c2)O[C@@H](CN(C)C(=O)Nc2cccc(OC)c2)[C@@H](C)CN([C@@H](C)CO)S3(=O)=O)cc1 | nt | -89.5
C[C@H]1CCCCO[C@H](CN(C)C(=O)Nc2ccc(C(F)(F)F)cc2)[C@@H](C)CN([C@@H](C)CO)C(=O)c2cc(NC(=O)Nc3ccc(F)cc3)ccc2O1 | i | -80
C[C@@H]1CCCCO[C@H](CN(C)C(=O)Nc2ccc(C(F)(F)F)cc2)[C@@H](C)CN([C@@H](C)CO)C(=O)c2cc(NC(=O)Nc3ccc(C(F)(F)F)cc3)ccc2O1 | i | -88
Cc1ccc(-c2cnc3c(c2)C(=O)N([C@H](C)CO)C[C@H](C)[C@@H](CN(C)C(=O)Cc2ccccc2)O3)cc1 | i | i
COc1ccc2c3c([nH]c2c1)[C@@H](CO)N(C(=O)Nc1ccc(F)cc1)CC31CCN(S(=O)(=O)c2cccs2)CC1 | i | i
CO[C@@H]1CN(C)C(=O)c2ccc(NC(=O)Nc3cc(Cl)cc(Cl)c3)cc2OC[C@H](C)NC[C@@H]1C | -100 | i
COCC(=O)N1[C@@H](C#N)[C@H](c2ccccc2-c2ccccc2)[C@@H]1CO | i | -86
N[C@@H]1CC[C@@H](CCn2cc(C3CCCCC3)nn2)O[C@H]1CO | i | i
C[C@@H]1CN([C@H](C)CO)C(=O)Cc2cc(NS(=O)(=O)c3ccc(F)cc3)ccc2O[C@H]1CN(C)Cc1ccc(C(=O)Nc2ccccc2N)cc1 | i | i
COc1ccc(S(=O)(=O)N(C)C[C@@H]2Oc3cc(C#CC4CCCC4)ccc3S(=O)(=O)N([C@H](C)CO)C[C@H]2C)cc1 | i | i
O=C(C[C@@H]1CC[C@@H](NC(=O)NC2CCCC2)[C@@H](CO)O1)NCc1ccc(F)cc1 | nt | i
CN(C)C(=O)c1ccc(-c2ccc(C3[C@@H]4CN(C(=O)C5CCCC5)C[C@H]3N4)cc2)cc1 (stereo not given in full) | i | i
CC(C)NC(=O)N(C)C[C@H]1Oc2c(NC(=O)c3nc4ccccc4s3)cccc2C(=O)N([C@@H](C)CO)C[C@@H]1C | i | i
CN1c2ccc(C#Cc3cccnc3)cc2[C@@H]2[C@@H](CCN2C(=O)C2CCCC2)[C@H]1CO | i | i
O=C(C[C@@H]1C[C@@H]2c3cc(NC(=O)NC4CCCC4)ccc3O[C@@H]2[C@@H](CO)O1)NCc1ccc(Cl)cc1 | i | i
C[C@H]1CN([C@@H](C)CO)C(=O)c2cccc(NC(=O)c3ccc(-c4nccs4)cc3)c2O[C@H]1CN(C)Cc1ccccc1 | i | i
